Inconclusive results are not listed. Activity calls are given as the source filed them. Cut-off read from the data, not from the text of the source, unless noted: active = response above about 15%; inactive = the rest.
Experiments:
[1] = yeast TOR pathway RPL19A-GFP modulators, primary screen, cell-based, S. cerevisiae, multiplex flow cytometry (AID 1862; in the data active = percent of DMSO control GFP below about 86%;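 note: lower values mimic rapamycin by blocking the RPL19A rise seen in DMSO cells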); conditions: S. cerevisiae RPL19A-GFP strain, flow cytometry fluorescence, 3 h; at 10 µM; stronger effect = lower value
[2] = modulators of MEP2-GFP levels in yeast, primary screen, S. cerevisiae, multiplex flow cytometry (AID 1867;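 active = GFP response, as percent of the DMSO control, above the screen-wide mean plus 3 SD, about 139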;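 note: median GFP channel fluorescence of barcode-gated MEP2-GFP cells measured by flow cytometry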); conditions: S. cerevisiae MEP2-GFP strain, 3 h, at 10 µM, stronger effect = higher value, 100% means same as DMSO wells
[3] = modulators of CIT2-GFP expression in yeast, primary screen, S. cerevisiae, GFP fusion, multiplex flow cytometry (AID 1870;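 active = percent response above a set limit, the screen-wide mean plus 3 SD, cut at about 130% in these data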;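 note: barcoded CIT2-GFP strain pooled with four other GFP strains with rapamycin as positive control; median GFP fluorescence per well over plate mean of DMSO wells so 100% = DMSO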); conditions: 3 h, at 10 µM, stronger effect = higher value
[4] = modulators of LAP4-GFP expression in yeast, primary screen, S. cerevisiae, multiplex flow cytometry (AID 1873;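 active = GFP signal, as percent of the solvent control, above the screen mean plus 3 SD, about 149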); conditions: 3 h, at 10 µM, stronger effect = higher value
[5] = modulators of AGP1-GFP expression in yeast TOR pathway, primary screen, cell-based, multiplex flow cytometry, S. cerevisiae (AID 1887;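 active = GFP signal above the screen-wide mean plus 3 SD, that is over about 124.5% of the solvent control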;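 note: AGP1-GFP fusion strain of S. cerevisiae within a five-strain barcoded multiplex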); conditions: 3 h, at 10 µM, stronger effect = higher value
[6] = inhibitors of CD8+ T cell-vesicle binding, pilot screen, LFA-1/ICAM-1 modulator project, MLPCN validation set, flow cytometry (AID 2523;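 active = response below a set limit, under 55% cells CD8-positive and vesicle-bound, and CD8 cells' 90th-percentile brightness under 279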;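 for vesicle binding response: mean PE anti-B7-1 fluorescence of CD8+ cells relative to row control; 100% = QL9-loaded vesicles with DMSO vehicle in the same plate row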); conditions: 2C mouse CD8+ T cells, at 7 µM, stronger effect = lower value; double positive events: measured here: CD8+/vesicle+ event percentage
[7] = molecular target: Integrin beta-1 (Homo sapiens) + Integrin alpha-4 (Homo sapiens) (UniProt P13612+P05556); test: inhibition of HUTS-21 binding to VLA-4, pilot screen, VLA-4 allosteric modulator project, U937 cells, HUTS-21 mAb, flow cytometry, validation set (AID 2674;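 active = inhibition above 50%, about 3 SD of the validation set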;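 note: antibody binding induced by the VLA-4 ligand LDV present at three times its Kd; 0% = LDV ligand with antibody and no compound and 100% = antibody without LDV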); conditions: HUTS-21 LIBS mAb binding, at 6.7 µM, stronger effect = higher value, binding induced by LDV ligand
[8] = superoxide lowering in aged yeast cells, pilot screen, validation compound set (AID 2706;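 active = superoxide response below 65% of plate, a cut near 3 SD across the whole screen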;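 note: yeast exposed to compound for one week at 30 degrees C before staining; 100% = mean of all compound wells on the same plate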); conditions: S. cerevisiae aging, superoxide DHE fluorescence; at 10 µM; stronger effect = lower value
[9] = molecular target: Beta-adrenergic receptor kinase 1 (Homo sapiens) (UniProt P25098); test: GRK2 binders displacing RNA aptamer, biochemical, validation, human GRK2, bead flow cytometry (AID 488806;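 active = aptamer binding inhibition above 30%, about 3 SD of noise from non-fluorescent compounds; inactive = inhibition at or below 30%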); conditions: bead-bound GRK2, FAM-aptamer displacement, at 10 µM, stronger effect = higher value
[10] = molecular target: Beta-2 adrenergic receptor (Homo sapiens) (UniProt P07550); test: beta2AR agonists driving receptor internalization, pilot screen, cell-based, FAP fluorogen, flow cytometry, validation set (AID 504459;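 active = percent response above 42, roughly 3 SD of non-fluorescent test compounds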;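 note: agonist-driven loss of surface beta2AR via internalization measured by FAP dye flow cytometry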); conditions: Am2.2-beta2AR cells, FAP surface receptor flow cytometry; at 10 µM; stronger effect = higher value
[11] = molecular target: AP-2 complex subunit beta (Homo sapiens) (UniProt P63010); test: inhibitors of arrestin peptide binding to AP2, pilot screen, biochemical, validation set, GST-AP2 beads, flow cytometry (AID 504541;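 active = inhibition above 54%, about 3 SD of non-fluorescent compounds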;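 note: AP2 carries R879A mutation and is captured from E. coli lysate; bead-bound FITC arrestin peptide fluorescence measuring arrestin peptide binding to AP2; 0% = DMSO wells and 100% = excess unlabeled arrestin peptide control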); conditions: FITC arrestin peptide, at 10 µM, stronger effect = higher value, AP2 beta2 appendage fragment, R879A mutant
[12] = yeast V-ATPase proton transport modulators, S. cerevisiae, pHLuorin, HTS validation (AID 504600);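 note: plate controls were DMSO for no effect and reference compound for full effect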; conditions: S. cerevisiae pHLuorin cytosolic pH, at 10 µM, stronger effect = higher value
[13] = test system: anti-desmoglein-3 scFv antibody binding to human DSG3; test: inhibitors of anti-DSG3 scFv binding to DSG3, pilot screen, biochemical, validation compound set, bead-based, flow cytometry (AID 588368;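 active = binding below the plate cutoff, the plate median minus 3 SD, with a reading above zero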;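 note: signal is the median channel fluorescence of bead-bound GFP antibody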); conditions: Protein G beads, DSG3-Fc, scFv-GFP binding, at 10 µM, stronger effect = lower value
[14] = inhibitors of fungal efflux pumps CDR1, CDR2, MDR1, pilot screen, validation compound set, multiplex, phenotypic (AID 588506;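 active = efflux inhibition above 0.42, the validation set average plus 4 SD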;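 note: Nile Red retained in cells so higher fluorescence means more efflux inhibition; 0 = negative control wells and 1 = enniatin B 25 µM full block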); conditions: S. cerevisiae pump-expressing triplex, Nile Red efflux flow cytometry; at 10 µM; stronger effect = higher value; the pumps come from Candida albicans
[15] = molecular target: ATP-binding cassette sub-family B member 6 (Homo sapiens) (UniProt Q9NP58); test: ABCB6 transporter inhibitors, pilot screen, K562-ABCB6 cells, flow cytometry, validation set (AID 588550;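 active = inhibition above the screen-wide mean plus 3 SD, about 51%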;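 note: 0% = DMSO wells and 100% = benzethonium chloride 70 µM positive control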); conditions: K562-ABCB6 porphyrin accumulation, 1 h, at 10 µM, stronger effect = higher value
[16] = promoters of myeloid differentiation in arrested cells, primary screen, cell-based, GFP/MAC1 double positive, flow cytometry, validation set (AID 588685;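 active = differentiation response of at least 50%, scaled between solvent and reference control, from cells with both markers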;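 note: compound exposure lasts four days before antibody staining and flow analysis; 0% = DMSO wells and 100% = 5 µM fulvestrant positive control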); conditions: ER-HoxA9 marrow cells, stronger effect = higher value, normalized: vehicle 0, fulvestrant 100

Sequence of Beta-adrenergic receptor kinase 1 (Homo sapiens) (P25098 whole entry, looked up): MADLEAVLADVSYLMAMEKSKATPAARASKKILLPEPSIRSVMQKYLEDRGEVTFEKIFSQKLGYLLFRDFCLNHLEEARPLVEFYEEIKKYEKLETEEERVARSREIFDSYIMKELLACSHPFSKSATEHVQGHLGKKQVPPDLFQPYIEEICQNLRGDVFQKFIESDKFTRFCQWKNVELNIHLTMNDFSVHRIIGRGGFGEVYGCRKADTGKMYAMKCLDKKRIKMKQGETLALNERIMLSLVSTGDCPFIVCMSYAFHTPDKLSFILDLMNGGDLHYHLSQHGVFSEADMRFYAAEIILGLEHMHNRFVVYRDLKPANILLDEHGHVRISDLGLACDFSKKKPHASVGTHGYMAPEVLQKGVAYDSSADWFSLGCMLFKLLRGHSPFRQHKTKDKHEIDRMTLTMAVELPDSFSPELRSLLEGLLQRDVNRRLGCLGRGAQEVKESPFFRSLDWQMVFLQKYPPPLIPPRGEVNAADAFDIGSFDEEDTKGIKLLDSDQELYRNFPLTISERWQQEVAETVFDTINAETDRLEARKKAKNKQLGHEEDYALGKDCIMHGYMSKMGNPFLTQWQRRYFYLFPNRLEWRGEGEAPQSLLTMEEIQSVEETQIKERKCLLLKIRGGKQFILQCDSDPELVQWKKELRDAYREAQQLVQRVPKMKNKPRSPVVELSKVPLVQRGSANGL
Sequence of Integrin beta-1 (Homo sapiens) + Integrin alpha-4 (Homo sapiens) (P05556 whole entry, looked up): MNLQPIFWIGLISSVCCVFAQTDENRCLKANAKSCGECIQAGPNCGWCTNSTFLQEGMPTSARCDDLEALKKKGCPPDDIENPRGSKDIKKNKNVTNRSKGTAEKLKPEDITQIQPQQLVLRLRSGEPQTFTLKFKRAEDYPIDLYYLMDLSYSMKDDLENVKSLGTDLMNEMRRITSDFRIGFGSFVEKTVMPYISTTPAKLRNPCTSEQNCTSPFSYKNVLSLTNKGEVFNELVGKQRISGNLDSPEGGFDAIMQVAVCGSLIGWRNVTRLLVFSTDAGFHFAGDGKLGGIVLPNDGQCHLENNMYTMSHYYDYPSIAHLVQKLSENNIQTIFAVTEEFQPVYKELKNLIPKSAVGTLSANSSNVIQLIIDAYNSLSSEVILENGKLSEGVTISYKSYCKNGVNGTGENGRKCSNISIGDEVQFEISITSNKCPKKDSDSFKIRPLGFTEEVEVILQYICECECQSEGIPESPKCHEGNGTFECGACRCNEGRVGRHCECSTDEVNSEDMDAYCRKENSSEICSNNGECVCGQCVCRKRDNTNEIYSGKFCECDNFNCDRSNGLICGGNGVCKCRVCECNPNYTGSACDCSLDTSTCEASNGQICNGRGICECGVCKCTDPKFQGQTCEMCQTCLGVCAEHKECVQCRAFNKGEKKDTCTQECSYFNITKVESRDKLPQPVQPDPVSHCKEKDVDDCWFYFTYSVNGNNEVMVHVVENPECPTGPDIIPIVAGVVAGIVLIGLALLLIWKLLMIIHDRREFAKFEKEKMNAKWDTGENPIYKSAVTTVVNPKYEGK
Sequence of Integrin beta-1 (Homo sapiens) + Integrin alpha-4 (Homo sapiens) (P13612 whole entry, looked up): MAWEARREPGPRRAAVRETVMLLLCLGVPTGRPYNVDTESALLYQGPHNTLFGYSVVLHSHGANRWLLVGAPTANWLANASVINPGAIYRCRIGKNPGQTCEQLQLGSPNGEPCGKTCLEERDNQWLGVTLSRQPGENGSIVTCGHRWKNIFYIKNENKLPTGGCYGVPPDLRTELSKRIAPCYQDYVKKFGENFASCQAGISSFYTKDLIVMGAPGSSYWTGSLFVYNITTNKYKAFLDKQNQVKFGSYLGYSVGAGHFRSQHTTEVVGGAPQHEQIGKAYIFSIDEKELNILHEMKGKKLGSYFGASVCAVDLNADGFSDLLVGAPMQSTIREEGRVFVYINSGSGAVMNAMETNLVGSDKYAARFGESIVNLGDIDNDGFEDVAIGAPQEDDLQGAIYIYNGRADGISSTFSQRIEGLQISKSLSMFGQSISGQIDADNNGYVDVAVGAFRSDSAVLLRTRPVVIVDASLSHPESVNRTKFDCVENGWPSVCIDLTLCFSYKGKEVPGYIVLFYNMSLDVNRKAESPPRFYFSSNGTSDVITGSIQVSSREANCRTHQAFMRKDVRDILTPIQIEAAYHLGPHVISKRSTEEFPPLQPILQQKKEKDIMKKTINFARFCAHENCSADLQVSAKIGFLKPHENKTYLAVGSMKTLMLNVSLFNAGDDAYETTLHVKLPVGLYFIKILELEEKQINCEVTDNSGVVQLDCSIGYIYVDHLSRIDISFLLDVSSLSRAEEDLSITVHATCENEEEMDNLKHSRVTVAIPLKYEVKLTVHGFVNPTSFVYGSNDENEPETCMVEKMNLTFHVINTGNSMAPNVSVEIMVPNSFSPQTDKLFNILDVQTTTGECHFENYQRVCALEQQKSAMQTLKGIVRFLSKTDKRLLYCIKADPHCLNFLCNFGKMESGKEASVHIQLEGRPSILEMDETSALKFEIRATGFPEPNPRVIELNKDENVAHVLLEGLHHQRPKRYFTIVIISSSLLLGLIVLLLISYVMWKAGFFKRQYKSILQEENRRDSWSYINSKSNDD
Sequence of ATP-binding cassette sub-family B member 6 (Homo sapiens) (Q9NP58 whole entry, looked up): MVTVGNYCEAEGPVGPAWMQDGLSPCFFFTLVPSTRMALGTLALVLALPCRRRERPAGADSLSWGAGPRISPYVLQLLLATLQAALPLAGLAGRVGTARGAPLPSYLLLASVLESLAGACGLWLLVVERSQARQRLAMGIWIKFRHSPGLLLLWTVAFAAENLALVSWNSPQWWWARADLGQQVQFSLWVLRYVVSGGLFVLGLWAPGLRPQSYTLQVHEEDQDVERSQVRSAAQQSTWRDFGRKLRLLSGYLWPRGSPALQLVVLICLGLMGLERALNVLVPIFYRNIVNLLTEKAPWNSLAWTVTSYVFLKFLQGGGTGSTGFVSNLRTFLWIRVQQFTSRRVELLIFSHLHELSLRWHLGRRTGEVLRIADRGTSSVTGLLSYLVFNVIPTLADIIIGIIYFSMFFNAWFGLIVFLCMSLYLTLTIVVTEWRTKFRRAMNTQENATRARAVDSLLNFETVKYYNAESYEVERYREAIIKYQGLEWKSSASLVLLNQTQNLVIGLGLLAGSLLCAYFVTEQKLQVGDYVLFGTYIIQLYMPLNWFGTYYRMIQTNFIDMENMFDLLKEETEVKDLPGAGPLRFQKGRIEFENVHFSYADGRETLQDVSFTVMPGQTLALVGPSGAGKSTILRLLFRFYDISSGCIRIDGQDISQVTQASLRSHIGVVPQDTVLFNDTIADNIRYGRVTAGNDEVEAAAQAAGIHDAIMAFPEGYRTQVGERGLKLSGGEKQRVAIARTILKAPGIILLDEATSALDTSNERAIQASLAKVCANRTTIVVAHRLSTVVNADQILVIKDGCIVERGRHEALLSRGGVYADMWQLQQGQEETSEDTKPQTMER
Sequence of AP-2 complex subunit beta (Homo sapiens) (P63010 whole entry, looked up, the tested form may be a part, one chain of several): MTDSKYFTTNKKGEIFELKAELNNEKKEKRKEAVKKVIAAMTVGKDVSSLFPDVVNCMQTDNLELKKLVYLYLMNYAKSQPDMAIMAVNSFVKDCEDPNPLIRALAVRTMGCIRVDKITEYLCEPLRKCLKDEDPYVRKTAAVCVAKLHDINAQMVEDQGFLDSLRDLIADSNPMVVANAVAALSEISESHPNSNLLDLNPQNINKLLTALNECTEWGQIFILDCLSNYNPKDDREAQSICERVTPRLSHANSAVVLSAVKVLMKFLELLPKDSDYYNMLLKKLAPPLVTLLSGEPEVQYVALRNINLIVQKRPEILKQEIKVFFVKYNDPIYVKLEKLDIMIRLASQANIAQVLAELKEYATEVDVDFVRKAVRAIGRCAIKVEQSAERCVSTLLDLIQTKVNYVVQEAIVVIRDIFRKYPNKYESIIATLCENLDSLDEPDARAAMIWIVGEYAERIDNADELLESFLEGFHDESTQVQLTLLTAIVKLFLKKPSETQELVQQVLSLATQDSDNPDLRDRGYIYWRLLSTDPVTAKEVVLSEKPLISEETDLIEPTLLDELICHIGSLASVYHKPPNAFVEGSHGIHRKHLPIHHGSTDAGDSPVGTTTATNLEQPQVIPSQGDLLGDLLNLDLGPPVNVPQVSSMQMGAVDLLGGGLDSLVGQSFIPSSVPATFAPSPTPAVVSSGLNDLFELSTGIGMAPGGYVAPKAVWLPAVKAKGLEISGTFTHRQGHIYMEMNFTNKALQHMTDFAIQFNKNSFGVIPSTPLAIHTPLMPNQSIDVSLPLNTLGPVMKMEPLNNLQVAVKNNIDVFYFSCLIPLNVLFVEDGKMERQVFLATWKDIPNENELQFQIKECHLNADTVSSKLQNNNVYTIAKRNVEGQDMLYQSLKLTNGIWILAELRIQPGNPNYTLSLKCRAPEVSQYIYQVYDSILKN
Sequence of Beta-2 adrenergic receptor (Homo sapiens) (P07550 whole entry, looked up): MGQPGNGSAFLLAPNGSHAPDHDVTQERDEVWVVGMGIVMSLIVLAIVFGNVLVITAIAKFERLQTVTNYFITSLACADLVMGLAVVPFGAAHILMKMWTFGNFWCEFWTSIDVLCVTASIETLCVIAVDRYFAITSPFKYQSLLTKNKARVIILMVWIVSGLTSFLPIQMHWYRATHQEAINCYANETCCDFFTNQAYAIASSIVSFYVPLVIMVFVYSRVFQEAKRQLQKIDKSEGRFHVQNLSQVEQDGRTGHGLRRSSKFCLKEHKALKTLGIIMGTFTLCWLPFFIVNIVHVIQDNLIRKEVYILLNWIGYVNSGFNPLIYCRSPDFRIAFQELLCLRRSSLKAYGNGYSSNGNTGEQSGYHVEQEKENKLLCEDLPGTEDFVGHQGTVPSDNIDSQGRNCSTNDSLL

NC(CO)C(=O)NNCc1ccc(O)c(O)c1O (configuration not stated)
active: inhibition [11] 62.4% | binding (% of control) [13] 60.7% | efflux inhibition (fraction of control) [14] 0.66
65.1%: double positive events [6]
inactive: percent of DMSO control GFP [1] 98.4% | GFP response vs DMSO [2] 98.7% | percent response of DMSO control [3] 98.6% | GFP response vs DMSO [4] 91.5% | GFP response, % of DMSO [5] 96.5% | vesicle binding response [6] 130% | inhibition [7] 13.7% | superoxide response (% of plate) [8] 92.9% | aptamer binding inhibition [9] 8% | response [10] 8.54% | response [12] -0.21% | inhibition [15] 5% | differentiation response [16] -8.96%

CC(C)N(C(=O)Cc1ccccc1[N+](=O)[O-])C(C)C
60.4%: double positive events [6]
inactive: percent of DMSO control GFP [1] 104% | GFP response vs DMSO [2] 96.3% | percent response of DMSO control [3] 102% | GFP response vs DMSO [4] 92.2% | GFP response, % of DMSO [5] 104% | vesicle binding response [6] 240% | inhibition [7] 3.67% | superoxide response (% of plate) [8] 104% | aptamer binding inhibition [9] 2% | response [10] -2.55% | inhibition [11] -8.88% | response [12] 1.74% | binding (% of control) [13] 103% | efflux inhibition (fraction of control) [14] -0.13 | inhibition [15] 5% | differentiation response [16] -26.4%

O=C(O)C1CCN(C(=O)COc2ccc3c4c(c(=O)oc3c2)CCC4)CC1
65.1%: double positive events [6]
inactive: percent of DMSO control GFP [1] 105% | GFP response vs DMSO [2] 105% | percent response of DMSO control [3] 101% | GFP response vs DMSO [4] 112% | GFP response, % of DMSO [5] 110% | vesicle binding response [6] 420% | inhibition [7] 6.55% | superoxide response (% of plate) [8] 105% | aptamer binding inhibition [9] 1% | response [10] -31% | inhibition [11] -5% | response [12] 1.29% | binding (% of control) [13] 109% | efflux inhibition (fraction of control) [14] 0 | inhibition [15] 3% | differentiation response [16] -1.05%

Cc1cccc(CN2CCN(C(c3ccccc3)c3ccc(Cl)cc3)CC2)c1 (configuration not stated)
62.4%: double positive events [6]
inactive: percent of DMSO control GFP [1] 97.7% | GFP response vs DMSO [2] 104% | percent response of DMSO control [3] 98.2% | GFP response vs DMSO [4] 99.4% | GFP response, % of DMSO [5] 96.9% | vesicle binding response [6] 227% | inhibition [7] -6.04% | superoxide response (% of plate) [8] 99.2% | aptamer binding inhibition [9] 2% | response [10] 8.57% | inhibition [11] 35.5% | response [12] 0.49% | binding (% of control) [13] 105% | inhibition [15] -1% | differentiation response [16] 26.3%
active: efflux inhibition (fraction of control) [14] 0.46

Cn1c(Oc2ccc3c(c2)OCO3)nc2c1c(=O)n(Cc1ccccc1)c(=O)n2C
60.5%: double positive events [6]
inactive: percent of DMSO control GFP [1] 98.7% | GFP response vs DMSO [2] 102% | percent response of DMSO control [3] 94.4% | GFP response vs DMSO [4] 104% | GFP response, % of DMSO [5] 109% | vesicle binding response [6] 189% | inhibition [7] -5.38% | superoxide response (% of plate) [8] 116% | aptamer binding inhibition [9] 8% | response [10] -26.9% | inhibition [11] 3.83% | response [12] -0.9% | binding (% of control) [13] 97.8% | efflux inhibition (fraction of control) [14] 0.04 | inhibition [15] 5% | differentiation response [16] -4.99%

COc1ccccc1OCC(O)COC(N)=O (configuration not stated)
inactive: percent of DMSO control GFP [1] 93.3% | GFP response vs DMSO [2] 131% | percent response of DMSO control [3] 97.9% | GFP response vs DMSO [4] 82% | GFP response, % of DMSO [5] 84.5% | vesicle binding response [6] 133% | inhibition [7] 11.3% | superoxide response (% of plate) [8] 101% | aptamer binding inhibition [9] 1% | response [10] 1.55% | inhibition [11] -1.32% | response [12] -1.8% | binding (% of control) [13] 101% | efflux inhibition (fraction of control) [14] 0.01 | inhibition [15] 9% | differentiation response [16] 3.28%
62.5%: double positive events [6]

From PubChem BioAssay
